# Assay results: PubChem BioAssay (NCI)
# Compounds without any hit were thinned out: in the full panel of roughly 83,000, 20% have a hit.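 Plates (96-well) were seeded with cells, treated with compound at one concentration, and incubated for 48 hours before percent growth was determined.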 Values without a mark were called inactive. Activity calls are given as the source filed them. How the source made its calls: active means growth percent below 10; inactive means the rest.
# System: HL-60(TB) leukemia
# Experiment: NCI-60 one-dose screen, 48 h (100 = growth as untreated, 0 = no growth, -100 = all killed)
# Conditions: 10 µM unless noted
row,SMILES,growth
1,CCOC(=O)C(=CCC(C)C)C(=O)OCC,40.5%
2,CCNC(=O)Nc1ncccc1OCc1ccc(F)cc1,95.5%
3,Cc1cnc(C(=O)NNc2nc3sc4c(c3c(=O)[nH]2)C(C)CCC4)cn1 (stereo not given),-30.7% (active)
4,COC(=O)/C=C1\S/C(=N\Nc2ccc([N+](=O)[O-])cc2[N+](=O)[O-])N(C2CCCCC2)C1=O,8.63% (active)
5,Nc1c2c(nc3ccc(Cl)cc13)CC(c1ccccc1)CC2=O (stereo not given),11%
6,Nc1nnc2cc(F)ccc2n1,107%
7,C[C@@H]1CC[C@@H]2[C@@H]1[C@H](OC(=O)/C=C/c1ccccc1)[C@]1(c3ccccc3)C[C@@H](NC(=O)CO)[C@@]2(C)O1,97.7%
8,C/C(=C\C(=O)c1ccc(Cl)cc1)c1ccc(Cl)cc1,92.5%
9,N#Cc1c(-c2ccc(Cl)cc2)nc(N/N=C/c2cccc(Br)c2)nc1N1CCOCC1,40.6%
10,C=C(C)[C@@H]1CC[C@]2(C(=O)N3CCN(C)CC3)CC[C@]3(C)[C@H](CC[C@@H]4[C@@]5(C)CC[C@H](OCCC#N)C(C)(C)[C@@H]5CC[C@]43C)[C@@H]12,73.8%
11,COc1cc(-c2nc(N=Nc3c(O)[nH]c4ccc(Br)cc34)[nH]c(=O)c2C#N)cc(OC)c1OC,101%
12,COc1cccc2c(=O)c3c(sc12)c(NCCCNCCO)nc1ccccc13,59.8%
13,COc1ccc(C(=O)c2cc3c(N)c(C(=O)Nc4cccc(OC)c4)sc3nc2C)cc1,-44.5% (active)
14,COc1cc(Br)c(-c2nc(-c3ccccc3)c(-c3ccccc3)n2Cc2ccccc2)cc1OC,18.6%
15,CC(C)C1=NOC(=O)C1=Cc1cn(-c2ccccc2)nc1-c1ccc(Cl)cc1,-44.5% (active)
16,O=C(O)c1ccccc1C(=O)Nc1ccc(Cl)cc1,55%
17,COc1cc(C2CC(c3ccc(Nc4ccnc5cc(Cl)ccc45)cc3)=NN2c2ccc(Cl)cc2)cc(OC)c1OC (stereo not given),40.3%
18,Cc1cc(C)c(NC(=O)c2sc3nc4c(cc3c2N)CCCC4)c(C)c1,-6.2% (active)
19,CC(C)(O)c1cccc(F)c1,70.7%
20,CCOC(=O)c1c(NC(=O)c2cccc(C(F)(F)F)c2)sc2c(CN(C)C)c(O)ccc12,16.3%

row,SMILES,growth
1,CCOC(=O)CNC(=O)Nc1ccc(Oc2ccc(NC(=O)NCC(=O)OCC)cc2)cc1,108%
2,CC[n+]1ccc(Nc2ccc(NC(=O)c3ccc(Nc4cc[n+](CC)c5ccc([N+](=O)[O-])cc45)cc3)cc2)cc1,66.9%
3,COc1ccc2c(c1)OC(N)=C(C#N)C2c1ccc(F)cc1 (stereo not given),-14.7% (active)
4,O=C1c2ccccc2C(=O)c2c(Nc3ccc(CCO)cc3)ccc(O)c21,83.9%
5,COc1cc(C(C)n2cc(-c3ccccc3)nn2)ccc1OC1CCCC1 (stereo not given),53.1%
6,O=NC1CC=CCC1c1ccccc1 (stereo not given),92.6%
7,S=C(c1ccc2c(c1)OCO2)N1CCN(c2cccc(Cl)c2)CC1,11.9%
8,O=C(Nc1cccc(NC(=O)C2CCCCC2)c1)c1ccccn1,95.4%
9,O=C(O)c1cc([N+](=O)[O-])ccc1Cl,104%
10,CC(C)C(=O)Nc1ncc(C(=O)NCCN(Cc2ccccc2)C(=O)c2ccc(S(=O)(=O)Nc3ccccc3)cc2)s1,107%
11,COc1ccc(-c2cc(=O)oc3ccc(Cl)cc23)cc1F,-21.9% (active)
12,COc1ccc(C(Cn2ccnc2)Sc2ccc(Cl)c(Cl)c2)cc1 (stereo not given),70.7%
13,CCCCn1c(Cc2ccc(Cl)cc2)nc2cc(OC)c(OC)cc2c1=O,53.7%
14,O=C1COc2ccccc2C(=O)N1CCCCN1CCCCC1,75.3%
15,CN1CCN(c2ccc(NC3=CC(=O)c4ncncc4C3=O)cc2)CC1,-32.1% (active)
16,CCOC(=O)c1cnc2cc(Cl)c(F)cc2c1Nc1cccc(NS(C)(=O)=O)c1,105%
17,COc1ccc(CNc2c3ccccc3nc3ccccc23)cc1F,12.9%
18,CN1CC[C@@H](c2c(O)cc(O)c3c(=O)cc(-c4ccccc4Cl)oc23)[C@@H]1CO,-28.6% (active)
19,CCOC(=O)c1nn(CC(O)c2ccccc2)c(NC(=O)Nc2cccc(F)c2)c1C (stereo not given),108%
20,CC(C)c1ccc(NC(=O)Nc2ccc(NC(=O)c3ccccc3N)cc2)cc1,50.1%
